These results are taken from PubChem BioAssay AID1578 (Sanford-Burnham Center for Chemical Genomics, 2009).

Screen size: about 290,000 compounds; about 3,000 (1%) were called active. Many of the other results were omitted from the sample, so actives are more common in it than they were. Values without a mark were called inactive. Cut-off read from the data, not from the text of the source: active = inhibition mostly above about 36% (no sharp cut-off); inactive = mostly below about 34%.

A short description of the assay: inhibition of NOD1-driven NF-kB reporter – cell-based, luminescence, uHTS, primary screen (AID 1578).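 Note: HEK-293T reporter cells stimulated with the NOD1 agonist gamma-tri-DAP.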 The note with it: NOD1-driven NF-kB luciferase reporter cells, at 4 µM, stronger effect = higher value. For orientation: In a reporter assay the amount or activity of a reporter protein is the signal.
For the compound `NC(=S)N/N=C/c1coc2ccc(Cl)cc2c1=O`, the inhibition is 9.6%. Consider `N#Cc1c(NC(=O)c2ccccc2)sc2c1CCC2`, for which the inhibition is -29.6%. Regarding `N#CC1=C(S)N(c2ccccc2)C(c2ccco2)NC1=O` (configuration not stated), the inhibition was 68.4% (active). Take `COc1ccccc1N1Cc2ccc(OC)c(OC)c2C1=O`: the inhibition is -5.2%. To `CCCC(=O)NCC(c1cccs1)S(=O)(=O)c1ccc(Cl)cc1` (configuration not stated) belongs -18%; to `CC(C)C(Sc1nc(-c2ccccc2)cc(-c2ccccc2)c1C#N)C(=O)O` (configuration not stated), 52.9% (active); to `COc1ccc(C(=O)NCc2nnc(SCC(=O)NCCc3ccccc3)o2)cc1`, -16.6%. To `COc1cc(NC(=O)CN2CCN(c3ccccc3F)CC2)cc(OC)c1` belongs -13.5%; to `CCOC(=O)C1CCN(S(=O)(=O)c2ccc3c(c2)CCN3C(C)=O)CC1`, 6.1%.

With `O=c1cc(C(Cl)(Cl)Cl)oc2c1ccc1ccccc12`, the inhibition was 82.3% (active). To `NC1=NC(=O)/C(=C/c2cccc(F)c2)S1` belongs -12%. The figure for `O=C(COc1ccccc1)OC(C(=O)c1ccccc1)c1ccccc1` (configuration not stated) is -26.7%. To `COc1ccc(/C=C2/SC(=S)N(CCCC(=O)Nc3ccccc3C(=O)O)C2=O)cc1` belongs 34.1%; to `COc1ccc(OCc2cccc(C(=O)Nn3cc([N+](=O)[O-])cn3)c2)cc1`, 50.9% (active).

`O=C(CCN1C(=O)C2CC=CCC2C1=O)NC1CCCCC1` (configuration not stated): the inhibition was 44.9% (active). To `O=C(N/N=C/C(Br)=C/c1ccccc1)c1cccnc1` belongs 10.1%; to `CC(C)OC(=O)c1cc2c(=O)[nH]c(C(Cl)(Cl)Cl)nc2o1`, -25.8%. For `CC(C)(C)c1ccc(C(=O)Nc2ccc(NC(=O)C(=O)O)cc2)o1`, the inhibition was -19%.

Consider `N#Cc1cc2c(nc1SCc1cccnc1)CCCC2`, for which the inhibition was -35.1%. To `COc1ccccc1NC(=O)Cn1cnc2c(nc3n2CCCCC3)c1=O` belongs -24.1%; to `COc1ccc(-c2csc3nc(-c4cccnc4)nc(N4CCC(C(N)=O)CC4)c23)cc1OC`, 23.4%; to `Cc1nc2ccc(NC(=O)c3ccc(S(=O)(=O)N(C)C)cc3)cc2s1`, -37.4%.

For `CC(=O)Nc1cccc(NC(=O)COc2ccccc2C)c1`, the inhibition was 40.3%. The figure for `Cc1ccc(CSc2nc3ccsc3c(=O)n2Cc2ccccn2)cc1` is -0.8%; for `CCCCc1c(C)c(C#N)c2nc3ccccc3n2c1NCCN(C)C` it is -4.5%. The figure for `O=C(CCN1C(=O)c2ccccc2C1=O)N1CCOCC1` is -25.4%.

As to `O=C(CSc1nnc(CNC(=O)c2ccccc2)o1)NCCc1ccccc1`, the inhibition was 72% (active).

Usually inhibition stands for the drop in the measured response relative to a control, in per cent.
